PLK1 PBD inh – qHTS for Inhibitors of PLK1-PDB (polo-like kinase 1 - polo-box domain): Primary Screen; Serine/threonine-protein kinase PLK1 (Homo sapiens), P53350; Plk1 PBD binding of FITC phosphopeptide, fluorescence polarization; Potency, µM, without a hit: max response, negative = inhibition, actives largely listed as inhibitors; hit rate 2.8% among 360,000; also: potency is read from the fitted curve at half-maximal effect; series mostly up to about 57 µM; % is scaled to controls: 0 for no effect and ±100 for the full control effect; nearly all actives have a fitted effect of over 65% in size
HP1b chromo inh – HTS for Inhibitors of HP1-beta Chromodomain Interactions with Methylated Histone Tails | Chromobox protein homolog 1 (Homo sapiens), P83916 | AlphaScreen HP1-beta / biotin-H3K9me3 peptide binding | hit rate 0.56% among 390,000 | AID 540317, 2011 | Potency, µM (highest dose often 114 µM), for inactives: top-dose activity change, negative = inhibition, most hits filed as inhibitors; also: potency is read from the fitted curve at half-maximal effect; nearly all actives have a fitted effect of over 70% in size
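Compound inhibition of the preformed complex between 50 nM HP1-beta and 50 nM biotinylated H3K9me3 peptide was read by AlphaScreen. Buffer was PBS pH 7.4 with 0.01% Tween-20. Incubations ran 30 min at room temperature, with 10 ug/mL donor/acceptor beads.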
BAZ2B block – qHTS Assay for Inhibitors of BAZ2B; AlphaScreen BAZ2B-H3K14Ac peptide displacement; Bromodomain adjacent to zinc finger domain protein 2B (Homo sapiens), Q9UIF8; Potency, µM (titrated, usually from 114 µM), without a hit: at the highest dose activity change, negative = inhibition, actives largely listed as inhibitors; hit rate 4.4% among 360,000; AID 504333, 2011; also: potency is read from the fitted curve at half-maximal effect; % is scaled to controls: 0 for no effect and ±100 for the full control effect; nearly all actives have a fitted effect of over 60% in size
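Inhibition is scored as reduced AlphaScreen emission. The BAZ2B/b-H3(5-23)K14Ac complex (50 nM each) in PBS pH 7.4, 0.01% Tween-20 meets compound (up to 110 uM) for 30 min at RT before bead addition.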
KAT2A inh – qHTS Assay for Inhibitors of GCN5L2; GCN5L2 HAT assay, ThioGlo1 CoA-SH fluorescence; Potency, µM (series often up to 58.9 µM), inactives show at the highest dose activity change, negative = inhibition, hits mostly inhibitors; hit rate 0.21% among 390,000; Histone acetyltransferase KAT2A (Homo sapiens), Q92830; also: potency is read from the fitted curve at half-maximal effect; % is scaled to controls: 0 for no effect and ±100 for the full control effect
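Titration-based screen in which CoA formation is detected via maleimide probe ThioGlo1 (50uM) turning fluorescent on thiol reaction; substrates H3(1-25) 75uM and acetyl-CoA 70uM, GCN5L2 20nM, 20 min incubation at room temperature.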
PI5P4K alpha inh – qHTS for Inhibitors of phosphatidylinositol 5-phosphate 4-kinase (PI5P4K). Phosphatidylinositol 5-phosphate 4-kinase type-2 alpha (Homo sapiens), P48426. max response, %. AID 652105, 2013. PI5P4Kalpha enzyme, ADP-Glo luminescence, 60 min; stronger effect = lower value. hit rate 1.2% among 330,000; active = max response of -50% or lower; inconclusive = between -30% and -50%; inactive = -30% or higher; also: value at the top dose of about 77 µM; % is scaled to controls: 0 for no effect and ±100 for the full control effect
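Controls without substrate or without enzyme flank wells where PI5P4Kalpha converts substrate using 5 microM ATP (final). Incubation lasts 60 minutes at room temperature; ADP formed is read by ADP-Glo luminescence.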
JMJD2A Tudor inh – qHTS Assay for Inhibitors of JMJD2A-Tudor Domain | Lysine-specific demethylase 4A (Homo sapiens), O75164 | Potency, µM (highest dose often 114 µM), for the others: top-dose activity change, negative = inhibition, usual class: inhibitors | AID 504339, 2011 | AlphaScreen JMJD2A-Tudor / H3K4me3 peptide binding | hit rate 4.4% among 390,000; also: potency is read from the fitted curve at half-maximal effect; % is scaled to controls: 0 for no effect and ±100 for the full control effect; nearly all actives have a fitted effect of over 50% in size
TbPYK inh – qHTS of Trypanosoma Brucei Inhibitors: Confirmatory Assay for Cherry-picked Compounds; Potency, µM (titrated, usually from 76.9 µM), without a hit: at the highest dose activity change, negative = inhibition, most hits filed as inhibitors; AID 720569, 2013; hit rate 67% among 890; recombinant TbPYK, Kinase-Glo ATP luminescence; shares compounds with PLK1 PBD inh; also: potency is read from the fitted curve at half-maximal effect; % is scaled to controls: 0 for no effect and ±100 for the full control effect; nearly all actives have a fitted effect of over 70% in size
TbPYK orthogonal – qHTS of Trypanosoma Brucei Inhibitors: Orthogonal Assay for Cherry-picked Compounds | recombinant TbPYK, ADP-Glo luminescence, 60 min | shares compounds with PLK1 PBD inh | Potency, µM (series often up to 76.9 µM), for the others: top-dose activity change, negative = inhibition, hits mostly inhibitors | hit rate 62% among 890; also: potency is read from the fitted curve at half-maximal effect; % is scaled to controls: 0 for no effect and ±100 for the full control effect; nearly all actives have a fitted effect of over 75% in size
Active calls of the source: *; ? = inconclusive; nt = no result given; [ ] = dose if it differs, or a comment. An excerpt weighted towards active compounds, which were near 7% of everything screened. Unless noted, calls follow the shape of the dose curve; as a rule, active = well fitted curve in the direction sought with a large enough effect; inconclusive = small, poorly fitted or top-dose-only effect, or another doubt; inactive = no such curve, though single readings can be large; an effect the other way counts as inactive or inconclusive.

SMILES	PLK1 PBD inh	HP1b chromo inh	BAZ2B block	KAT2A inh	PI5P4K alpha inh	JMJD2A Tudor inh	TbPYK inh	TbPYK orthogonal
CCCC(=O)NC1=C(Cl)C(=O)c2ccccc2C1=O	3µM*	7.1µM*	nt	nt	-58*	1.8µM*	7.1µM*	7.1µM*
CCOC(=O)c1c(N)sc(N)c1C(=O)OCC	3.4µM*	8.9µM*	50µM*	-17%	-25	?	32µM*	14µM*
Cc1c(Br)c(O)c(Br)c2sc(=O)oc12	27µM*	28µM*	?	-25%	-69*	45µM*	?	?
COc1ccc(C(=O)Oc2ccc(Br)cc2C(=S)N2CCOCC2)cc1	-21%	70%	-24%	-1%	2	-31%	nt	nt
Cc1cc(C)cc(NC(=O)c2cnn(-c3ccc(C)c(C)c3)c2C2CCNCC2)c1	nt	-12%	-1%[57.1 µM]	0%	nt	-29%	nt	nt
Cc1cc(NC(=O)CCC(=O)N(CC(C)C)C(C(=O)NC(C)(C)C)c2ccccc2Cl)no1 (centres undefined)	-3%	-5%	-4%	-1%	0	-19%	nt	nt
Cc1cc(=O)n(CC(=O)Nc2ccc([N+](=O)[O-])cc2)c(-n2nc(C)cc2C)n1	nt	37%	-19%	-3%	nt	-12%	nt	nt
CCc1ccccc1N1CSC2=C(C#N)C(c3cc(OC)c(OC)cc3OC)CC(=O)N2C1 (centres undefined)	15µM*	-75%	50µM*	?	?	8.9µM*	0.71µM*	1.1µM*
Cc1ccc(NC(=O)c2ccc(NC(=O)CCS(=O)(=O)c3cccs3)cc2)cc1F	nt	15%	1%	-2%	nt	?	nt	nt
COc1ccc(CNC(=O)CSc2ncc3c(n2)-c2cc(Cl)ccc2N(C)S3(=O)=O)cc1	nt	12%	2%	-2%	nt	-5%	nt	nt
Cc1ccc(Cn2c(SCCN3CCCCC3)nc3c2c(=O)[nH]c(=O)n3C)cc1	7.5µM*	-29%	2%	7%	-13	-22%	16µM*	11µM*
N#Cc1cc2c(nc1SCC(=O)N1CCCCC1)CCCCC2	27µM*	-20%	10%	nt	-14	56µM*	13µM*	13µM*
O=C(NCc1cccc(Cl)c1)c1cnc(N2CCCCC2)c2ccccc12	nt	64%[57 µM]	27%	-8%	nt	17%	nt	nt
Cc1c(N2C(=O)/C(=C\c3ccccc3O)SC2=S)c(=O)n(-c2ccccc2)n1C	1.7µM*	?	-30%	?	?	18µM*	4.5µM*	7.9µM*
O=C1N=c2ccccc2=C1c1sc(=O)[nH]c1O	-11%	26%	-15%	-3%	-87*	-16%	?	?
O=C(c1ccc2c3c(cccc13)CC2)C1CCCN(Cc2ccc(OCCO)cc2)C1 (centres undefined)	-4%	-15%	?	-4%	-2	-54%	nt	nt
Cn1c(=O)[nH]c(=O)c2c1nc(SCC(=O)O)n2Cc1ccccc1	-10%	?	8%	0%	?	25µM*	?	?
